These are literature values, as cited in PubChem BioAssay AID977608.

The nature of this series: protein-ligand inhibition affinities from structures – PDB-derived complexes (AID 977608).

About 4,300 (100%) of roughly 4,300 compounds were called active. The limit is not given here; nearly all actives have IC50 up to about 1400 µM. The set was probably picked from earlier hits. Some of the results follow. Where a SMILES comes first, the peptide text is derived from it. Square brackets hold non-standard residues; d marks the D form. Residues, ends and D or L forms follow the SMILES beside them. Peptide text beside a SMILES is read from it. * marks the point of attachment. Orn(CH(NH2)2) = NC(N)NCCC[C@H](N)C(=O)O; Abu = CC[C@H](N)C(=O)O; Dap = NC[C@H](N)C(=O)O; Propionyl = CCC(=O)*

What is called IC50 is the point on the concentration scale where inhibition reaches its midpoint. As to `O=C[N+](=O)CCC[P+](O)(O)O`, the IC50 is 0.03 µM (active) (literature IC50, protein: E. coli 1-deoxy-D-xylulose 5-phosphate reductoisomerase (DXR), PDB entry 1onp) and 2.39 µM (active) (literature IC50, protein: Oxidoreductase, PDB entry 3upy). For `NC(=O)C[C@@H]1NC(=O)C2(CCCCC2)NC(=O)C[C@@H](c2ccc(C[P+](O)(O)O)cc2)/C=C/C[C@@H](Cc2cccc3ccccc23)CNC1=O`, under “literature IC50, protein: growth factor receptor binding protein SH2 domain, PDB entry 1x0n”, the half-inhibitory concentration (IC50) was 0.02 µM (active).

For the molecule `CC(C)C1=CC2=C(C(O)C1=O)[C@@]1(C)CCCC(C)(C)[C@@H]1C(=O)C2` (stereo partly specified), the IC50 (literature IC50, protein: Farnesyl pyrophosphate synthase HsFPPS-5, PDB entry 4p0v) was 1.2 µM (active). Regarding `O=C(c1csc(-c2ccsc2)n1)n1ccc2ccccc21`, under “literature IC50, protein: 3-OXOACYL-[ACYL-CARRIER-PROTEIN] REDUCTASE FABG, PDB entry 4bo6”, the IC50 is 0.18 µM (active). In the case of H-SDFEEFSLDDIEQ-OH, the IC50 (literature IC50, protein: ?-thrombin, PDB entry 1thr) is 4.2 µM (active).

As for H-ETFEHWWSQLLS-OH, the 50% inhibitory concentration (IC50) is 0.008 µM (active) (literature IC50, protein: E3 ubiquitin-protein ligase Mdm2, PDB entry 3jzs) and 0.11 µM (active) (literature IC50, protein: Human Protein Mdm4, PDB entry 3jzq). For the molecule `CC[C@H](C)[C@H](NC(=O)[C@H](Cc1ccccc1)NC(=O)[C@H](Cc1ccc(O)cc1)NC(=O)[C@H](CCC(=O)O)NC(=O)[C@@H](N)CCCCN)C(=O)O` (tested in a mixture with another compound) (H-KEYFI-OH), the IC50 (literature IC50, protein: HLA class I histocompatibility antigen, A-2 alpha chain HLA-A*0201, PDB entry 4u6x) was 0.414 µM (active).

Regarding H-LTFEHWWAQLTS-OH, the IC50 (literature IC50, protein: E3 ubiquitin-protein ligase Mdm2, PDB entry 3jzr) was 0.036 µM (active) and the IC50 (literature IC50, protein: Human Protein Mdm4, PDB entry 3jzp) is 0.25 µM (active). Turning to `C#Cc1csc2c1NC(NC1CCCC1)=[N+](CC)C2O` (stereo unspecified), the IC50 (literature IC50, protein: High affinity cAMP-specific 3',5'-cyclic phosphodiesterase 7A PDE7A, PDB entry 4pm0) is 0.045 µM (active). For `N#Cc1ccc(-c2ccc(OCC(=O)O)cc2CN2CCN(c3ccccn3)CC2)cc1`, the half-inhibitory concentration (IC50) (literature IC50, protein: PANTOTHENATE KINASE, PDB entry 4bfy) is 0.12 µM (active). On to `CCc1c(N2CCOCC2=O)cccc1S(=O)(=O)N[C@@H](Cc1cc(-c2ccc(Cl)s2)on1)C(=O)N1CCC(OC)CC1`, for which, where the note is “literature IC50, protein: COAGULATION FACTOR X LIGHT CHAIN & COAGULATION FACTOR X, PDB entry 4btt”, the IC50 was 0.00143 µM (active). Take `COCCOCCc1c(C)c2cc(OC)c(O)c(C)c2oc1=O`: under “literature IC50, protein: Serine/threonine-protein kinase/endoribonuclease IRE1-alpha, PDB entry 4pl3”, the IC50 is 0.29 µM (active). Regarding `Cc1cc(O)c(C(C)C)cc1N=O`, the IC50 (literature IC50, protein: Serine/threonine-protein kinase PLK1, PDB entry 4h71) was 35.6 µM (active). In the case of `Oc1ccc(-c2nc(-c3ccc(F)cc3)c(-c3ccncc3)[nH]2)cc1`, the IC50 (literature IC50, protein: Bromodomain-containing protein 4 BRD4-1, PDB entry 4o77) is 2.5 µM (active).

In the case of `N#Cc1ccc(O)cc1F`, where the note is “literature IC50, protein: M-phase inducer phosphatase 2 CDC25B, PDB entry 4wh7”, the IC50 is 5000 µM (active). Take `CC(=O)N1CCC[C@H]([C@]2(Cc3cccc(Cl)c3)C(=O)Nc3cc(Cl)ccc32)C1`: the IC50 (literature IC50, protein: Humanized Xenopus E3 ubiquitin-protein ligase Mdm2, PDB entry 4lwt) was 3.9 µM (active). Regarding `CCOc1c(I)cc(Cl)cc1CNCCCNC(=O)Nc1ccsc1`, the IC50 (literature IC50, protein: Trypanosoma brucei methionyl-tRNA synthetase, PDB entry 4mw7) is 10 µM (active). As to `OCc1cc(-c2cn[nH]c2-c2ccc(F)cc2)ccn1`, the IC50 (literature IC50, protein: Casein kinase I isoform delta, PDB entry 4kbc) is 0.0142 µM (active). `COc1ccccc1-n1c(-c2cc(O)ccc2C)c[n+]2c3c(=O)[nH]c(=O)n(C)c3[nH]c12`: where the note is “literature IC50, protein: EPH receptor A3, PDB entry 4gk2”, the half-maximal inhibitory concentration (IC50) is 0.0016 µM (active). Turning to `O=C1CCN(c2cccc([N+](=O)[O-])c2)C(=O)N1`, the IC50 (literature IC50, protein: Bifunctional protein GlmU, PDB entry 4kpz) is 1950 µM (active). With `CCC(=O)NC[C@H](NC(=O)[C@@H](NC(=O)[C@@H]1CCCN1C(=O)[C@H](CCCNC(N)N)NC(=O)[C@H](CC(C)C)NC(=O)[C@@H](N)CCCCN)C(C)C)C(=O)N[C@@H](CCSC)C(=O)N[C@H](C(=O)N[C@@H](CCCNC(N)N)C(=O)N1CCC[C@H]1C(=O)N[C@@H](Cc1c[nH]c2ccccc12)C(=O)N[C@H](C(=O)N[C@@H](CCCNC(N)N)C(=O)O)C(C)C)C(C)C` (H-KL[Orn(CH(NH2)2)]PV[Dap](Propionyl)MV[Orn(CH(NH2)2)]PWV[Orn(CH(NH2)2)]-OH), where the note is “literature IC50, protein: E3 ubiquitin-protein ligase SIAH1 (T156C mutation), PDB entry 4i7c”, the 50% inhibitory concentration (IC50) was 0.006 µM (active).

Consider `CSCC[C@H](NC(=O)[C@@H]1CCCN1C(=O)CNC(=O)[C@H](CO[P+](O)(O)O)NC(=O)[C@H](Cc1ccc(O)cc1)NC(=O)[C@@H](NC(=O)[C@@H](N)CCCNC(N)N)[C@@H](C)O)C(=O)N[C@@H](CC(N)=O)C(=O)N[C@@H](CCCCN)C(=O)N[C@H](C(=O)O)C(C)C`, for which the concentration for half-maximal inhibition (IC50) (literature IC50, protein: HLA class I histocompatibility antigen, PDB entry 3bh9) was 0.117 µM (active). With `CC[C@H](NC(=O)[C@@H](NC(=O)[C@@H]1CCCN1C(=O)[C@H](CCCNC(N)N)NC(=O)[C@@H](N)CC(C)C)C(C)C)C(=O)N[C@@H](CCSC)C(=O)N[C@H](C(=O)N[C@@H](CCCNC(N)N)C(=O)N1CCC[C@H]1C(=O)N[C@H](C(=O)N[C@H](C(=O)O)C(C)C)[C@@H](C)O)C(C)C` (H-L[Orn(CH(NH2)2)]PV[Abu]MV[Orn(CH(NH2)2)]PTV-OH), the IC50 (literature IC50, protein: E3 ubiquitin-protein ligase SIAH1, PDB entry 4i7b) is 2 µM (active).

`CCC(=O)NCCCC[C@H](NC(=O)[C@@H]1CCCN1C(=O)[C@H](CCCNC(N)N)NC(=O)[C@@H](NC(=O)[C@H](CCSC)NC(=O)[C@H](C)NC(=O)[C@@H](NC(=O)[C@@H]1CCCN1C(=O)[C@H](CCCNC(N)N)NC(=O)[C@H](CC(C)C)NC(=O)[C@H](CCCCN)NC(C)=O)C(C)C)C(C)C)C(=O)N[C@H](C(=O)N[C@@H](CCCNC(N)N)C(=O)O)C(C)C` (Ac-KL[Orn(CH(NH2)2)]PVAMV[Orn(CH(NH2)2)]PK(Propionyl)V[Orn(CH(NH2)2)]-OH): the IC50 (literature IC50, protein: E3 ubiquitin-protein ligase SIAH1, PDB entry 4i7d) is 0.1 µM (active). As for `CC(C)C[C@H](NC(=O)[C@H](CC(C)C)NC(=O)[C@H](CC(C)C)NC(=O)[C@H](CCCCN)NC(=O)[C@H](CCCCN)NC(=O)[C@H](CC(C)C)NC(=O)[C@H](CC(C)C)NC(=O)[C@H](CO)NC(=O)[C@@H]1CCCN1)C(=O)N[C@@H](C)C(=O)N1CCC[C@H]1C(=O)N[C@@H](C)C=O` (H-PSLLKKLLLAPA-aldehyde), the half-maximal inhibitory concentration (IC50) (literature IC50, protein: PPARgama, PDB entry 3cs8) is 1.7 µM (active). As to `CC(C)C[C@H](NC(=O)[C@@H](O)CC(=O)O)C(=O)NCCCCNC(N)N`, the IC50 (literature IC50, protein: Streptopain, PDB entry 4d8e) is 0.098 µM (active).

Consider `CCC(CC)[C@H](NC(C)=O)[C@@H]1[C@H](O)[C@@H](C(=O)O)C[C@H]1NC(N)N`, for which the concentration for half-maximal inhibition (IC50) is 0.0004 µM (active) (literature IC50, protein: Neuraminidase, PDB entry 4mwv) and 0.185 µM (active) (literature IC50, protein: Neuraminidase, PDB entry 4mx0).
